Laboratory results: PubChem BioAssay (NCI)
The panel holds about 83,000 compounds, 20% with a hit somewhere; the sample as a whole holds those more often.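 Interpretation: 100, growth as untreated; towards 0, rising growth inhibition; 0, no net growth; 0 to -100, cell death. Compounds scoring below 10 were considered active.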 Active and inactive are the calls of the source.

Tests used:
Experiment in all cases: NCI-60 one-dose screen, 48 h (100 = growth as untreated, 0 = no growth, -100 = all killed)
Settings in all cases: 10 µM unless noted
SK-MEL-2 melanoma = test system: SK-MEL-2 melanoma
EKVX NSCLC = test system: EKVX NSCLC
SN12C renal = test system: SN12C renal
UO-31 renal = test system: UO-31 renal
TK-10 renal = test system: TK-10 renal
ACHN renal = test system: ACHN renal
A498 renal = test system: A498 renal
MOLT-4 leukemia = test system: MOLT-4 leukemia
SR leukemia = test system: SR leukemia
RPMI-8226 leukemia = test system: RPMI-8226 leukemia
OVCAR-8 ovarian = test system: OVCAR-8 ovarian
OVCAR-5 ovarian = test system: OVCAR-5 ovarian
OVCAR-4 ovarian = test system: OVCAR-4 ovarian
SK-OV-3 ovarian = test system: SK-OV-3 ovarian
IGROV1 ovarian = test system: IGROV1 ovarian
OVCAR-3 ovarian = test system: OVCAR-3 ovarian
HS 578T breast = test system: HS 578T breast
NCI/ADR-RES ovarian = test system: NCI/ADR-RES ovarian
T-47D breast = test system: T-47D breast
CCRF-CEM leukemia = test system: CCRF-CEM leukemia

Measured: growth

O=c1c2ccccc2n(CC(O)CN2CCCC2)c2c(Br)cccc12 (stereo not drawn)
inactive: SK-MEL-2 melanoma 112% | EKVX NSCLC 99.1% | SN12C renal 109% | UO-31 renal 89.1% | TK-10 renal 106% | ACHN renal 108% | A498 renal 71.8% | MOLT-4 leukemia 104% | SR leukemia 77% | RPMI-8226 leukemia 44.9% | OVCAR-8 ovarian 94.1% | OVCAR-5 ovarian 76.3% | OVCAR-4 ovarian 108% | SK-OV-3 ovarian 101% | IGROV1 ovarian 93.3% | OVCAR-3 ovarian 106% | HS 578T breast 98.9% | T-47D breast 93.4%
active: NCI/ADR-RES ovarian -14.8%

COc1cc(C(=O)N2CCN(c3ccccc3OC)CC2)c(NC(=O)c2cnccn2)cc1OCc1ccccc1
inactive: SK-MEL-2 melanoma 85.7% | EKVX NSCLC 57.2% | SN12C renal 88.6% | UO-31 renal 39% | TK-10 renal 102% | ACHN renal 92.5% | A498 renal 84.9% | MOLT-4 leukemia 52.4% | SR leukemia 60.7% | RPMI-8226 leukemia 65.9% | OVCAR-8 ovarian 91.1% | OVCAR-5 ovarian 90.8% | OVCAR-4 ovarian 79% | SK-OV-3 ovarian 90.2% | IGROV1 ovarian 63.9% | OVCAR-3 ovarian 92.7% | HS 578T breast 103% | NCI/ADR-RES ovarian 78.9% | T-47D breast 66.8%

CC(=O)c1cnc(-c2ccccc2)nc1CBr
inactive: SK-MEL-2 melanoma 98.3% | EKVX NSCLC 79.7% | SN12C renal 51.2% | UO-31 renal 44.7% | TK-10 renal 79% | ACHN renal 35.3% | A498 renal 82% | MOLT-4 leukemia 26% | RPMI-8226 leukemia 37.7% | OVCAR-8 ovarian 89.3% | OVCAR-5 ovarian 96.3% | OVCAR-4 ovarian 79.7% | SK-OV-3 ovarian 105% | IGROV1 ovarian 89.2% | OVCAR-3 ovarian 30.1% | HS 578T breast 89% | NCI/ADR-RES ovarian 92.2% | T-47D breast 38.5%
active: SR leukemia -20.9%

COc1ccc2c(c1)Oc1nc(N)c(C#N)c(N)c1C2Sc1ccc(SC)cc1 (stereo not drawn)
active: SK-MEL-2 melanoma -25.6% | UO-31 renal 5.13% | TK-10 renal -16.4% | ACHN renal -66.3% | MOLT-4 leukemia 0.548% | SR leukemia -17.5% | RPMI-8226 leukemia 2.48% | IGROV1 ovarian 0.493% | OVCAR-3 ovarian -63.3% | T-47D breast -7.13%
inactive: EKVX NSCLC 32.6% | SN12C renal 21.7% | A498 renal 95.4% | OVCAR-8 ovarian 21.2% | OVCAR-5 ovarian 112% | OVCAR-4 ovarian 37.2% | SK-OV-3 ovarian 94.4% | HS 578T breast 67.7% | NCI/ADR-RES ovarian 62.9%

Cc1cc(C)c2nc(Nc3nc(C)c(C)c(=O)[nH]3)nc(C)c2c1
active: SK-MEL-2 melanoma -25.6% | A498 renal -9.66% | MOLT-4 leukemia 4.84% | SR leukemia -9.54% | RPMI-8226 leukemia -17.1% | SK-OV-3 ovarian 7.87% | IGROV1 ovarian 9.55% | OVCAR-3 ovarian 5.78%
inactive: EKVX NSCLC 12.4% | SN12C renal 20% | UO-31 renal 11.1% | TK-10 renal 17% | ACHN renal 23.5% | OVCAR-8 ovarian 15.5% | OVCAR-5 ovarian 48.8% | OVCAR-4 ovarian 20.8% | HS 578T breast 21.2% | NCI/ADR-RES ovarian 40.8% | T-47D breast 18.9%

N#Cc1ccc(N2Cc3cc(Cl)ccc3OC3=C2C(=O)N(Cc2ccc(F)cc2)C3=O)cc1
active: SK-MEL-2 melanoma -46.5% | SN12C renal -24.9% | UO-31 renal -85.7% | TK-10 renal -79.4% | ACHN renal -92.9% | MOLT-4 leukemia -34.5% | SR leukemia -33.5% | RPMI-8226 leukemia -21.8% | OVCAR-8 ovarian -26.9% | OVCAR-5 ovarian -1.59% | OVCAR-4 ovarian -25.8% | IGROV1 ovarian -5.53% | OVCAR-3 ovarian -89% | T-47D breast -70.3%
inactive: EKVX NSCLC 37.4% | A498 renal 120% | SK-OV-3 ovarian 102% | HS 578T breast 27% | NCI/ADR-RES ovarian 10.1%

O=C(CCCCCCCCC(=O)Nc1cccc(C2=NCCN2)c1)Nc1cccc(C2=NCCN2)c1
inactive: SK-MEL-2 melanoma 99.8% | EKVX NSCLC 105% | SN12C renal 81.6% | UO-31 renal 96.3% | TK-10 renal 92.4% | ACHN renal 112% | A498 renal 93.5% | MOLT-4 leukemia 89.4% | SR leukemia 65.5% | RPMI-8226 leukemia 78.6% | OVCAR-8 ovarian 107% | OVCAR-5 ovarian 109% | OVCAR-4 ovarian 102% | SK-OV-3 ovarian 113% | IGROV1 ovarian 104% | OVCAR-3 ovarian 112% | HS 578T breast 113% | NCI/ADR-RES ovarian 104% | T-47D breast 81%

Cc1nccc2c3ccc(OCc4cn(-c5ccc(Cl)cc5)nn4)cc3n(CC(C)C)c12
active: MOLT-4 leukemia -11.1% | SR leukemia -14.8% | RPMI-8226 leukemia -35.1%
inactive: SK-MEL-2 melanoma 20.7% | EKVX NSCLC 40.8% | SN12C renal 37.7% | UO-31 renal 12.4% | TK-10 renal 13.7% | ACHN renal 34.8% | A498 renal 22.6% | OVCAR-8 ovarian 25.2% | OVCAR-5 ovarian 44.2% | OVCAR-4 ovarian 30.5% | SK-OV-3 ovarian 24.2% | IGROV1 ovarian 44.4% | OVCAR-3 ovarian 35.3% | HS 578T breast 38.8% | NCI/ADR-RES ovarian 14.1% | T-47D breast 14%

COc1cc(/C=C/C(=O)c2ccc(NC(=O)CSc3nnc(-c4cc(OC)c(OC)c(OC)c4)n3-c3ccccc3)cc2)cc(OC)c1OC
inactive: SK-MEL-2 melanoma 32.1% | EKVX NSCLC 31.3% | SN12C renal 41% | TK-10 renal 45.1% | ACHN renal 17.9% | OVCAR-5 ovarian 61.4% | OVCAR-4 ovarian 54.8% | SK-OV-3 ovarian 38% | HS 578T breast 83.1% | NCI/ADR-RES ovarian 44.3% | T-47D breast 50.3%
active: UO-31 renal -50.3% | A498 renal -12.1% | MOLT-4 leukemia 5.18% | SR leukemia 2.13% | RPMI-8226 leukemia -13.1% | IGROV1 ovarian 7.57% | OVCAR-3 ovarian -17.8%

COc1ccc(/C=C/C(=O)Nc2ncnc3nc[nH]c23)cc1
inactive: SK-MEL-2 melanoma 96.2% | EKVX NSCLC 100% | SN12C renal 96.2% | UO-31 renal 87.8% | TK-10 renal 103% | ACHN renal 111% | CCRF-CEM leukemia 79.2% | MOLT-4 leukemia 68.9% | SR leukemia 73.4% | RPMI-8226 leukemia 99% | OVCAR-8 ovarian 103% | OVCAR-5 ovarian 118% | OVCAR-4 ovarian 98.8% | SK-OV-3 ovarian 113% | IGROV1 ovarian 105% | OVCAR-3 ovarian 104% | HS 578T breast 101% | NCI/ADR-RES ovarian 96.6%

CCCCC(=O)Nc1c(C(=O)Nc2ccccc2)sc2nc3c(cc12)C(OC(=O)CCCC)CCC3 (stereo not drawn)
active: SR leukemia -10.6%
inactive: SK-MEL-2 melanoma 93.8% | EKVX NSCLC 91.9% | SN12C renal 96.9% | UO-31 renal 89% | TK-10 renal 98.2% | ACHN renal 115% | A498 renal 64.7% | MOLT-4 leukemia 75.9% | RPMI-8226 leukemia 48.9% | OVCAR-8 ovarian 84.7% | OVCAR-5 ovarian 111% | OVCAR-4 ovarian 36.7% | SK-OV-3 ovarian 108% | IGROV1 ovarian 99.8% | OVCAR-3 ovarian 102% | HS 578T breast 89.5% | NCI/ADR-RES ovarian 79.3% | T-47D breast 79%

Cc1cc(Nc2nc(SCc3ccc(C(=O)Nc4ccc(F)cc4N)cc3)nn3cccc23)n[nH]1
active: A498 renal 5.84% | MOLT-4 leukemia 6.29%
inactive: SK-MEL-2 melanoma 18.2% | EKVX NSCLC 31% | SN12C renal 29% | UO-31 renal 31% | TK-10 renal 48.8% | ACHN renal 21.1% | SR leukemia 13.3% | RPMI-8226 leukemia 13.1% | OVCAR-8 ovarian 15.4% | OVCAR-5 ovarian 52.3% | OVCAR-4 ovarian 40.8% | SK-OV-3 ovarian 17.9% | IGROV1 ovarian 33.6% | OVCAR-3 ovarian 11.4% | HS 578T breast 37.4% | NCI/ADR-RES ovarian 30.2% | T-47D breast 62.1%

C=C1C(=O)O[C@H]2[C@H]1CC/C(COC(=O)n1ccnc1)=C\CC[C@@]1(C)O[C@@H]21
inactive: SK-MEL-2 melanoma 89.4% | EKVX NSCLC 80.9% | SN12C renal 96.2% | UO-31 renal 73.3% | TK-10 renal 94.7% | ACHN renal 82.8% | A498 renal 125% | MOLT-4 leukemia 83.4% | SR leukemia 77.5% | RPMI-8226 leukemia 85.3% | OVCAR-8 ovarian 99.8% | OVCAR-5 ovarian 117% | OVCAR-4 ovarian 103% | SK-OV-3 ovarian 102% | IGROV1 ovarian 77.7% | OVCAR-3 ovarian 57% | HS 578T breast 99.2% | NCI/ADR-RES ovarian 102% | T-47D breast 78.2%

C#C[C@@]1(O)[C@@H](CO)O[C@@H](n2cc(Cl)c3c(N)ncnc32)[C@@H]1O
inactive: OVCAR-5 ovarian 16.1%
active: SK-MEL-2 melanoma -20.6% | EKVX NSCLC -32.4% | SN12C renal 1.7% | UO-31 renal -60.1% | TK-10 renal -3.3% | ACHN renal -12.5% | A498 renal -68.8% | MOLT-4 leukemia 1.07% | SR leukemia 0.983% | RPMI-8226 leukemia -5.63% | OVCAR-8 ovarian -23% | OVCAR-4 ovarian -4.32% | SK-OV-3 ovarian -10.3% | IGROV1 ovarian -17.5% | OVCAR-3 ovarian -10.1% | HS 578T breast 5.45% | NCI/ADR-RES ovarian -1.89% | T-47D breast -12.9%

NC(N)=NC(N)=Nc1cc2ccccc2c2ccccc12
active: SK-MEL-2 melanoma 5.61% | MOLT-4 leukemia 9.61% | SR leukemia -2.98% | RPMI-8226 leukemia -15.4%
inactive: EKVX NSCLC 58% | SN12C renal 35.4% | UO-31 renal 32.6% | TK-10 renal 20.8% | ACHN renal 22.9% | A498 renal 26% | OVCAR-8 ovarian 45% | OVCAR-5 ovarian 57.3% | OVCAR-4 ovarian 45.8% | SK-OV-3 ovarian 59.8% | IGROV1 ovarian 17.2% | OVCAR-3 ovarian 63.2% | HS 578T breast 46.5% | NCI/ADR-RES ovarian 80.4% | T-47D breast 30.2%
